The record followed here is the OligoGym collection.
Note: reference of the scale not given here.

In one assay the target is RYR2. Briefly: pooled miR-30 sensor sort-seq; sequence = guide strand. The settings on record: shRNA.
In the case of TTTTGTACTCGGTTCCACCTGA, the sensor-assay potency score (higher = more potent) was 0.606.

TATGCTATGATTTTCTTCCAGA yielded a sensor-assay potency score (higher = more potent) of -0.61.

For TTCACTTGAACTTCTCGTGGGG, the sensor-assay potency score (higher = more potent) stood at 0.903.

The sequence TTTAGTAGCTTCTTTGTCTTTG gave a sensor-assay potency score (higher = more potent) of 0.401.

As for TATTCGAGACACATCTACCTTC, the sensor-assay potency score (higher = more potent) was found to be 0.298.

In turn, TAAATCACTGTTTCCATCCAGA gave a sensor-assay potency score (higher = more potent) of 0.11.

Take TAAGTTGTAATTGCGCTCCTGT: the sensor-assay potency score (higher = more potent) worked out at 0.62.

The sequence TTTTATTGTAGAATTTTCGGAA gave a sensor-assay potency score (higher = more potent) of -0.252.

In turn, TAGTACATAGTGAACTGCGATG returned a sensor-assay potency score (higher = more potent) of -0.997.

Sequence TTCATTATTATCCATCACCGAA came in with a sensor-assay potency score (higher = more potent) of -1.08.

The target of the next assay is S100A11. The assay is described as above. Conditions: shRNA.
In turn, AAATTCTGAGAAATCTAGCTGA returned a sensor-assay potency score (higher = more potent) of 0.4.

In turn, AAGCTTAGGAACTCTGTCTTGG yielded a sensor-assay potency score (higher = more potent) of 0.352.

In turn, ATCTAGCTGACCATCACTGTTG returned a sensor-assay potency score (higher = more potent) of -0.625.

The sequence TAGTTCTGTATTCATGAAGCTT registered a sensor-assay potency score (higher = more potent) of -0.971.

Consider TTCTGGTTCTTTGTGAAGGCAG, for which the sensor-assay potency score (higher = more potent) was -0.487.

TCCAGTTTCTTCATCATGCGGT: the sensor-assay potency score (higher = more potent) was -0.21.

ATCCTTTCCAGCATACTTCTGG: the sensor-assay potency score (higher = more potent) was -0.568.

Sequence TATAACCATCCTTTCCAGCATA gave a sensor-assay potency score (higher = more potent) of -1.17.

AATTCTGAGAAATCTAGCTGAC registered a sensor-assay potency score (higher = more potent) of -0.15.

For the sequence AGTGTAGTTATAACCATCCTTT, the sensor-assay potency score (higher = more potent) is -1.48.

In the case of TTGTGAAGGCAGCTAGTTCTGT, the sensor-assay potency score (higher = more potent) is -0.251.

A further assay has as its target S100A4. The assay is described as above. Conditions: shRNA.
TAGTTCTGACTTGTTGAGCTTG registered a sensor-assay potency score (higher = more potent) of -0.701.

Take TTGTTGAGCTTGAACTTGTCAC: the sensor-assay potency score (higher = more potent) is -0.424.

Regarding TTGCTCAGCATCAAGCACGTGT, the sensor-assay potency score (higher = more potent) was -0.253.

Regarding TTGAACTTGTCACCCTCTTTGC, the sensor-assay potency score (higher = more potent) is -0.681.

The sequence TCAGCTTCTGGAAAGCAGCTTC registered a sensor-assay potency score (higher = more potent) of 0.395.

Sequence TGACTTGTTGAGCTTGAACTTG gave a sensor-assay potency score (higher = more potent) of -1.01.

With TTCGTTACACATCATGGCGATG, the sensor-assay potency score (higher = more potent) was -1.19.

TGAGCTTGAACTTGTCACCCTC came in with a sensor-assay potency score (higher = more potent) of 0.664.

With TTGAGCTTGAACTTGTCACCCT, the sensor-assay potency score (higher = more potent) stood at 0.789.

For TTTATTGAACTTGCTCAGCATC, the sensor-assay potency score (higher = more potent) is -1.33.

On to TACTCTTGGAAGTCCACCTCGT, for which the sensor-assay potency score (higher = more potent) came to 0.392.

In turn, TTACACATCATGGCGATGCAGG returned a sensor-assay potency score (higher = more potent) of -0.526.

The target in another assay is S100P. The description is as above. Conditions: shRNA.
Turning to TACTTGTGACAGGCAGACGTGA, the sensor-assay potency score (higher = more potent) is -0.639.

TTGCCAACAAACACTTTTGGGA gave a sensor-assay potency score (higher = more potent) of -0.0452.

Take TGGTAGCTCCTTCTCCATCAGC: the sensor-assay potency score (higher = more potent) is -1.75.

Sequence TTGGTCAGGGTCTGCGTGCTGC had a sensor-assay potency score (higher = more potent) of -0.458.

For the sequence TACATGAGCAGGCTCAGCCTAG, the sensor-assay potency score (higher = more potent) is -0.833.

Sequence GAACTCACTGAAGTCCACCTGG displayed a sensor-assay potency score (higher = more potent) of -0.698.

On to AAGACGTCTATGATCATGCCCA, for which the sensor-assay potency score (higher = more potent) turned out to be 0.0811.
